The record followed here is PubChem BioAssay (NCI).

Experiment in all cases: NCI-60 one-dose screen, 48 h (100 = growth as untreated, 0 = no growth, -100 = all killed)
What all share (details): 10 µM unless noted

The subject of assay [1] is DU-145 prostate.
Assay [2] concerns K-562 leukemia.
Assay [3] concerns MALME-3M melanoma.
The test system of assay [4] is MDA-MB-231 breast.
Assay [5] relates to RXF 393 renal.
Assay [6] concerns SF-268 CNS.
Assay [7] relates to SF-295 CNS.
The test system of assay [8] is SF-539 CNS.
In assay [9] the test system is UACC-257 melanoma.
Assay [10] relates to M14 melanoma.
For assay [11], the system named is HCT-15 colon.
Assay [12] concerns HT29 colon.
Assay [13] has as its system SNB-75 CNS.
Assay [14] has as its system SNB-19 CNS.
The subject of assay [15] is U251 CNS.
Assay [16] has as its system PC-3 prostate.
Assay [17] has as its system UACC-62 melanoma.
Assay [18] has as its system LOX IMVI melanoma.
Assay [19] concerns SK-MEL-28 melanoma.
The subject of assay [20] is SK-MEL-5 melanoma.

Compounds without any hit were thinned out: in the full panel of roughly 83,000, 20% have a hit.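 Interpretation: 100, growth as untreated; towards 0, rising growth inhibition; 0, no net growth; 0 to -100, cell death. Compounds scoring below 10 were considered active.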 Values without a mark were called inactive. The source made the active and inactive calls.

On to `O=C1N(Cc2ccccc2Cl)c2ccccc2C12NN=C(c1ccccc1)S2` (configuration not stated), for which the growth is 61.9% in [1]; 43.1% in assay [2]; 82.8% in assay [3]; 72.8% in assay [4]; 75.1% in [5]; 51.7% in assay [6]. For the same compound, the growth in assay [7] is 41%; in assay [8], 66.3%; in assay [9] it was 87.6%; in assay [10], 58.3%; in assay [11] it was 35.3%; in assay [12], 107%. The growth in [13] is 71.8%; in assay [14] it was 53%; in assay [15] it was 36.1%; in assay [16] it was 45.1%; in assay [17] it was 58.6%; in [18] it was 42.3%. The growth in assay [19] is 78.6%.

In the case of `COc1ccccc1/C=N\Nc1ccc([N+](=O)[O-])cn1`, the growth was 114% in assay [1]; 112% in assay [2]; 117% in assay [3]; 103% in assay [4]; 115% in assay [5]; 105% in [6]. The growth was 96.3% in [7]; 98.7% in [8]; 108% in assay [9]; 94.4% in assay [10]; 102% in assay [11]; 107% in assay [12]. Besides, the growth in assay [13] was 110%; in assay [14] it was 103%; in [15] it was 101%; in assay [16] it was 98.8%; in assay [17], 100%; in assay [18], 98.5%. For the same compound, in assay [19], the growth is 120%.

`C[C@@H]1CC2C3CCC4=CC(=O)C=C[C@]4(C)[C@@]3(Cl)[C@@H](O)C[C@]2(C)[C@@]1(OC(=O)c1ccco1)C(=O)CCl` (some centres not stated): the growth is 79% in assay [1]; 56.7% in assay [2]; 87.7% in assay [3]; 72.2% in assay [4]; 77.7% in assay [5]; 53.7% in assay [6]. The growth in assay [7] was 64.4%; in assay [8], 53%; in assay [9], 96.4%; in assay [10], 82%; in assay [11] it was 79.7%; in assay [12], 70.8%. Further, the growth in assay [13] was 86.3%; in assay [14], 86%; in assay [15] it was 85%; in assay [20], 55%; in assay [17], 42%; in [18], 61.6%. Further, the growth in [19] was 88.9%.

Consider `CCCCCCCC/C=C/CCCCCCCC1=NC(C)(C)CN1c1ccccc1`, for which the growth in assay [1] is 97.2%; in [2], 65.9%; in assay [3] it was 115%; in assay [4], 103%; in assay [5], 85%; in assay [6] it was 91.9%. Besides, the growth was -5.3% (active) in assay [7]; 96.9% in assay [8]; 90.2% in assay [9]; 99.7% in assay [10]; 80.5% in assay [11]; 66.8% in assay [12]. In addition, the growth was 90% in assay [13]; 87.8% in assay [14]; 84.5% in assay [15]; 64% in assay [16]; 75.2% in assay [17]; 85.3% in [18]. Besides, the growth in assay [19] was 103%.

On to `CO[C@H](C(=O)[C@@H](O)[C@@H](C)O)[C@@H]1Cc2cc3cc(O[C@H]4C[C@@H](O[C@H]5C[C@@H](O)[C@H](O)C(C)O5)[C@H](O)C(C)O4)c(C)c(O)c3c(O)c2C(=O)[C@H]1O[C@H]1C[C@@H](O[C@H]2C[C@@H](O[C@H]3C[C@](C)(O)C(=O)C(C)O3)[C@@H](O)C(C)O2)[C@H](O)C(C)O1` (some centres not stated), for which the growth in assay [1] was 9.76% (active); in [2], 9.26% (active); in assay [3], -26.8% (active); in [4], 10.6%; in [5], -54.2% (active); in assay [6], 16.4%. The growth in assay [7] was 6.84% (active); in assay [8], 0.369% (active); in [9], -27.4% (active); in [10], -27% (active); in assay [11], 20.2%; in assay [12], -13.9% (active). The growth was -65.5% (active) in assay [13]; 10.8% in [14]; 2.98% (active) in assay [15]; -32.2% (active) in assay [20]; -30.7% (active) in [17]; -5.83% (active) in [18]. Besides, the growth in assay [19] is -18.8% (active).

On to `Cc1ccc(OC2=C(C#N)C(=N)N3C(=NN2)Sc2c(C)ccc(C)c23)cc1`, for which the growth is 122% in [1]; 98% in assay [2]; 120% in [3]; 95.4% in assay [4]; 106% in assay [5]; 113% in assay [6]. Further, the growth in assay [7] is 96.7%; in [8], 102%; in assay [9], 108%; in assay [10], 109%; in [11], 104%; in assay [12], 116%. Moreover, the growth is 96.5% in [13]; 118% in [14]; 103% in assay [15]; 96.3% in assay [20]; 98.7% in assay [17]; 96.7% in assay [18]. Also, the growth in [19] is 106%.

For the compound `CCN1C(=O)C(C)C=C(C)C=C1C` (configuration not stated), the growth in [1] was 90.7%; in assay [2] it was 95.3%; in assay [3] it was 104%; in [4], 112%; in [5] it was 106%; in assay [6], 103%. Also, the growth was 59.8% in assay [7]; 112% in [8]; 107% in assay [9]; 120% in assay [10]; 99.9% in [11]; 111% in assay [12]. The growth is 104% in assay [13]; 109% in assay [14]; 111% in [15]; 123% in assay [16]; 103% in [17]; 103% in assay [18]. Moreover, the growth in [19] is 116%.

As for `CCCCCCCCCCCCCC1=NC(C)(C)CN1C(C)C`, the growth in [1] was 9.58% (active); in [2], -49.5% (active); in [3] it was -48.9% (active); in [4] it was -56.7% (active); in assay [5], -65.9% (active); in assay [6], -53.5% (active). Besides, the growth in assay [7] was -52.8% (active); in assay [8], -79.2% (active); in assay [9], -57.5% (active); in [10] it was -74.8% (active); in assay [11], -65.1% (active); in assay [12], -57.5% (active). The growth in [13] was -41.1% (active); in assay [14], 28.9%; in [15], -63.5% (active); in assay [20] it was -86.7% (active); in assay [17], -70.8% (active); in assay [18] it was -74.1% (active). Also, the growth in assay [19] was -73% (active).
